For 14 compounds, outcome and AC50 results are on record in PubChem BioAssay (EPA / NIEHS).

Records with an inconclusive call do not appear. Calls of active or inactive are those of the source. Rule for the calls: active = hit-call score of the fitted dose curve at least 0.9, where 1 is the maximum; inconclusive = response in the unintended direction; inactive = score below 0.9.

The target in assay [1] is human Serotonin, 5-Hydroxytryptamine Receptor 6 (5HT6), HTR6 (gene 3362) (UniProt P50406). Kind of assay: NVS_GPCR_h5HT6: NovaScreen (NVS) G Protein-Coupled Receptor Assay for human Serotonin, 5-Hydroxytryptamine Receptor 6 (5HT6) (AID 2283253). A digest of the protocol:
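Radioligand binding to 5HT6 in HEK293-derived membranes, cell-free, 1 h after dosing; bound ligand measured by filter-based scintillation counting. Primary screen in duplicate at 25 uM; actives retested in concentration series.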

Assay [2] has as its system guinea pig Muscarinic, Peripheral (Mperiperal) Receptor, Non-selective Binding, gene 100379235. Put plainly: NVS_GPCR_gMPeripheral_NonSelective: NovaScreen (NVS) G Protein-Coupled Receptor Assay for guinea pig Muscarinic, Peripheral (Mperiperal) Receptor, Non-selective Binding (AID 2283250). A digest of the protocol:
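Guinea pig bladder membranes, radioligand binding read 1 h after dosing by filter scintillation counting; loss of signal vs DMSO. Primary duplicate screen at 25 uM, then concentration-response up to 50 uM.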

Assay [3] concerns the target human Serotonin, 5-Hydroxytryptamine Receptor 5A (5HT5A), HTR5A (gene 3361) (UniProt P47898). Put plainly: NVS_GPCR_h5HT5A: NovaScreen (NVS) G Protein-Coupled Receptor Assay for human Serotonin, 5-Hydroxytryptamine Receptor 5A (5HT5A) (AID 2283251). A digest of the protocol:
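Cell-free radioligand displacement binding on HEK293-derived membrane protein, 1 h incubation, filter-based scintillation counting. Primary screen in duplicate at 25 uM, actives followed in concentration series; loss of signal fitted versus DMSO.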

The target in assay [4] is guinea pig Opioid, Kappa 1 Receptor (OpiateK), OPRK1 (gene 100135587) (UniProt P41144). Kind of assay: NVS_GPCR_gOpiateK: NovaScreen (NVS) G Protein-Coupled Receptor Assay for guinea pig Opioid, Kappa 1 Receptor (OpiateK) (AID 2283252).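 Note: radioligand displacement from kappa opioid receptor in guinea pig cerebellar membranes; active means reduced radioligand binding relative to DMSO.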 The essentials:
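Signal is scintillation counts of filter-trapped radioligand bound to guinea pig cerebellar membrane receptor, measured 2 hours post-dosing. Activity is loss of binding versus DMSO, first at 25 uM in duplicate, then as concentration series for actives.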

Assay [5] deals with human Adrenergic, Alpha 2A Receptor (Adra2A), ADRA2A (gene 150) (UniProt P08913). Put plainly: NVS_GPCR_hAdra2A: NovaScreen (NVS) G Protein-Coupled Receptor Assay for human Adrenergic, Alpha 2A Receptor (Adra2A) (AID 2283257). A digest of the protocol:
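Radioligand filter-binding was run on HT29-derived membranes, cell-free, read by scintillation counting 1 h after dosing. Primary screening was in duplicate at 25 uM, with concentration series in follow-up. Loss of signal versus DMSO indicates displacement.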

Assay [6] has as its target human Adrenergic, Beta 1 Receptor (Adrb1), ADRB1 (gene 153) (UniProt P08588). Kind of assay: NVS_GPCR_hAdrb1: NovaScreen (NVS) G Protein-Coupled Receptor Assay for human Adrenergic, Beta 1 Receptor (Adrb1) (AID 2283258). A digest of the protocol: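 Cell-free radioligand displacement on receptor from human neuroepithelioma cells; 2 h after dosing, filter-based scintillation counting. Primary screen in duplicate at 25 uM, actives retested in concentration series; loss of signal vs DMSO baseline.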

Assay [7] deals with Beta-2 adrenergic receptor (Homo sapiens) (UniProt P07550). Put plainly: NVS_GPCR_hAdrb2: NovaScreen (NVS) G Protein-Coupled Receptor Assay for human Adrenergic, Beta 2 Receptor (Adrb2) (AID 2283261). The essentials: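 Filter-based radioligand binding using receptor prepared from CHO cells, 1 h incubation, scintillation counting. Primary screen in duplicate at 25 uM, actives retested in concentration series; loss of binding relative to DMSO.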
Beta-2 adrenergic receptor (Homo sapiens), sequence (P07550 whole entry, looked up): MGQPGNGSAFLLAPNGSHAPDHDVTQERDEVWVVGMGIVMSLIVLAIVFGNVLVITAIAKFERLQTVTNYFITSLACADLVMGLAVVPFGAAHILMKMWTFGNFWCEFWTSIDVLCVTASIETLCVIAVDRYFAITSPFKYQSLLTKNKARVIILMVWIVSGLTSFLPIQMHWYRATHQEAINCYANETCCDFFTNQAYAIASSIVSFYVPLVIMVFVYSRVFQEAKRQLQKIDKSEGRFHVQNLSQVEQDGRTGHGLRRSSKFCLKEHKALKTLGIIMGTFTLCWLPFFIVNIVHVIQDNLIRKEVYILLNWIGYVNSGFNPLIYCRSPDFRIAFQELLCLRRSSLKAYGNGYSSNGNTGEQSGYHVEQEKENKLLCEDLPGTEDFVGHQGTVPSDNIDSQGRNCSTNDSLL

Assay [8] addresses human Adrenergic, Beta 3 Receptor (Adrb3), ADRB3 (gene 155) (UniProt P13945). Kind of assay: NVS_GPCR_hAdrb3: NovaScreen (NVS) G Protein-Coupled Receptor Assay for human Adrenergic, Beta 3 Receptor (Adrb3) (AID 2283262). The essentials: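 Membranes from SK-N-MC cells pretreated with isoproterenol and 8-bromo-cAMP were used in a radioligand competitive displacement binding assay. Binding was read by filter-based scintillation counting 1 hour after dosing. Primary screening was in duplicate at 25 uM, with concentration series in follow-up.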

The target in assay [9] is Type-1 angiotensin II receptor (Homo sapiens) (UniProt P30556). Put plainly: NVS_GPCR_hAT1: NovaScreen (NVS) G Protein-Coupled Receptor Assay for human Angiotensin II receptor type 1 (AT1) (AID 2283263). A digest of the protocol: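 Membranes from KAN-TS cells; radioligand competitive displacement, 3 h, filtration and scintillation counting. Single-point duplicate screen at 25 uM, then concentration-response up to 50 uM for hits; loss of signal fitted versus DMSO.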
Type-1 angiotensin II receptor (Homo sapiens), sequence (P30556 whole entry, looked up): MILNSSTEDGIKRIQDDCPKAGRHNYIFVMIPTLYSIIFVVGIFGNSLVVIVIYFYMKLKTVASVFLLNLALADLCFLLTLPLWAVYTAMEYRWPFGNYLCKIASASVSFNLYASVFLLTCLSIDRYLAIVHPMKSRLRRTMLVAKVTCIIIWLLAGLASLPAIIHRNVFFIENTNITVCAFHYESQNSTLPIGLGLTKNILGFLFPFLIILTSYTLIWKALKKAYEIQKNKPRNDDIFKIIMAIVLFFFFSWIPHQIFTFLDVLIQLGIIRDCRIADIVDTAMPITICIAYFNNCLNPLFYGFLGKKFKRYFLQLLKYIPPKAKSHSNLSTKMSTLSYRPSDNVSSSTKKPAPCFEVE

Assay [10] deals with human Endothelin Receptor Type A (ETA), EDNRA (gene 1909) (UniProt P25101). Put plainly: NVS_GPCR_hETA: NovaScreen (NVS) G Protein-Coupled Receptor Assay for human Endothelin Receptor Type A (ETA) (AID 2283265). A digest of the protocol: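 Cell-free radioligand displacement using SH-SY5Y-derived protein, 3 h incubation, filter-based scintillation counting. Primary screen in duplicate at 25 uM; actives then run in concentration-response up to 50 uM; loss of binding fitted versus DMSO.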
human Endothelin Receptor Type A (ETA), EDNRA (gene 1909), sequence (P25101 whole entry, looked up): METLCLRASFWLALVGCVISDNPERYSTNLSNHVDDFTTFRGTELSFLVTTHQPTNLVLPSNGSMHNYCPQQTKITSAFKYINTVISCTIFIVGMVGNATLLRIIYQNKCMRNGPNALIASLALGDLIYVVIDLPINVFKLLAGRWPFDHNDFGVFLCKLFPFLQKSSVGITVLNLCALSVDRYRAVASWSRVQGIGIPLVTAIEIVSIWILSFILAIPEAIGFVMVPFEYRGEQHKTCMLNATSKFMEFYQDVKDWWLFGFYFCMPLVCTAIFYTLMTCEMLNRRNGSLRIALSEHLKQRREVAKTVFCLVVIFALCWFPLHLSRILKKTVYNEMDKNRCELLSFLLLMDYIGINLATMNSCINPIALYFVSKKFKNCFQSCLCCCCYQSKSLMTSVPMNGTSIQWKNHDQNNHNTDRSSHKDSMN

For assay [11], the target named is human Endothelin Receptor Type B (ETB), EDNRB (gene 1910) (UniProt P24530). Put plainly: NVS_GPCR_hETB: NovaScreen (NVS) G Protein-Coupled Receptor Assay for human Endothelin Receptor Type B (ETB) (AID 2283267). The essentials:
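Human astrocytoma cell membranes; radioligand competitive binding read by filter scintillation counting 4 hours after dosing. Single-concentration duplicate screen at 25 uM, then singleton concentration-response up to 50 uM; loss of signal versus DMSO.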

The target of assay [12] is human Adenosine A2a Receptor (AdoRA2a), ADORA2A (gene 135) (UniProt P29274). Put plainly: NVS_GPCR_hAdoRA2a: NovaScreen (NVS) G Protein-Coupled Receptor Assay for human Adenosine A2a Receptor (AdoRA2a) (AID 2283256). A digest of the protocol: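 Cell-free radioligand binding on membranes from HEK293 expressing the receptor; competitive displacement read 1.5 h after dosing by filter-based scintillation counting. Primary screen in duplicate at 25 uM; actives followed in concentration series, with DMSO as baseline.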

In assay [13] the target is human Adenosine A1 Receptor (AdoRA1), ADORA1 (gene 134) (UniProt P30542). Kind of assay: NVS_GPCR_hAdoRA1: NovaScreen (NVS) G Protein-Coupled Receptor Assay for human Adenosine A1 Receptor (AdoRA1) (AID 2283254). The essentials: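 Radioligand binding was run on human cortical membranes, cell-free, with filter-based scintillation counting 1 h after dosing. The primary screen was duplicate at 25 uM, followed by concentration series. Signal loss versus DMSO was fitted positive-direction.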

The target in assay [14] is human Serotonin, 5-Hydroxytryptamine Receptor 7 (5HT7), HTR7 (gene 3363) (UniProt P34969). Put plainly: NVS_GPCR_h5HT7: NovaScreen (NVS) G Protein-Coupled Receptor Assay for human Serotonin, 5-Hydroxytryptamine Receptor 7 (5HT7) (AID 2283255).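 Note: hits reduce specific radioligand binding relative to DMSO.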 The essentials:
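Radioligand displacement on membranes from CHO cells expressing human 5HT7, 1 h incubation, filter-based scintillation counting. Primary screen used a single 25 uM concentration in duplicate; actives were followed up in concentration series.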

Assay [15] deals with human Dopamine Receptor D4.4 (DRD4.4), DRD4 (gene 1815) (UniProt P21917). Kind of assay: NVS_GPCR_hDRD4.4: NovaScreen (NVS) G Protein-Coupled Receptor Assay for human Dopamine Receptor D4.4 (DRD4.4) (AID 2283264). A digest of the protocol: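 Radioligand displacement on human DRD4.4 from CHO-derived membranes, 1 hour incubation, bound counts read by filtration and scintillation. Primary screen in duplicate at 25 uM; actives followed up in concentration series.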

Assay [16] concerns the target human Serotonin, 5-Hydroxytryptamine Receptor 2A (5HT2A), HTR2A (gene 3356) (UniProt P28223). Put plainly: NVS_GPCR_h5HT2A: NovaScreen (NVS) G Protein-Coupled Receptor Assay for human Serotonin, 5-Hydroxytryptamine Receptor 2A (5HT2A) (AID 2283249). A digest of the protocol:
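Human cortex membranes, cell-free radioligand binding; filter-based scintillation read 1.5 h after dosing. Duplicate screen at 25 uM first; displacement of specific binding (loss of signal) versus DMSO.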

guinea pig Opioid, Kappa 1 Receptor (OpiateK), OPRK1 (gene 100135587), sequence (P41144 whole entry, looked up): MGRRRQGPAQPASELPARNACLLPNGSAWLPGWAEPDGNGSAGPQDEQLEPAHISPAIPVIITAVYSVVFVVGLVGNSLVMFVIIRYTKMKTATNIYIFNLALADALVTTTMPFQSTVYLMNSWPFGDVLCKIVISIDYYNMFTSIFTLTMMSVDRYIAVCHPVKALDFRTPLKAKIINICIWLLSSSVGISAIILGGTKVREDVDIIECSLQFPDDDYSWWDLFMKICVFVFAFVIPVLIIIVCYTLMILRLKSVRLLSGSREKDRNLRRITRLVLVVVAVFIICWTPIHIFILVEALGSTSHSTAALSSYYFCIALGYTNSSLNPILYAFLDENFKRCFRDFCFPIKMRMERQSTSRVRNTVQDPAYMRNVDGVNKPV
human Serotonin, 5-Hydroxytryptamine Receptor 7 (5HT7), HTR7 (gene 3363), sequence (P34969 whole entry, looked up): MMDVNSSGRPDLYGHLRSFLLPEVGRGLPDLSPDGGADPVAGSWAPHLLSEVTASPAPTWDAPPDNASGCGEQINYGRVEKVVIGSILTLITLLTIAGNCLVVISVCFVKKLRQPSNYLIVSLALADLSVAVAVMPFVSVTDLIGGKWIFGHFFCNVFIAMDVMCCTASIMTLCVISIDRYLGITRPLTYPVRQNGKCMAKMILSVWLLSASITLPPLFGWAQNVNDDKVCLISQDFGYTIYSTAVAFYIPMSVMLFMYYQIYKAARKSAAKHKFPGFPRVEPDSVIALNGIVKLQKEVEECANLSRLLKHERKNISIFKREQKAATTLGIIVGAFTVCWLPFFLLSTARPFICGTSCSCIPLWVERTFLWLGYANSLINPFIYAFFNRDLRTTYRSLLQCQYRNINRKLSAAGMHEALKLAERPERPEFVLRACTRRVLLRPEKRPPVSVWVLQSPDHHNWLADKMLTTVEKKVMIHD
human Serotonin, 5-Hydroxytryptamine Receptor 5A (5HT5A), HTR5A (gene 3361), sequence (P47898 whole entry, looked up): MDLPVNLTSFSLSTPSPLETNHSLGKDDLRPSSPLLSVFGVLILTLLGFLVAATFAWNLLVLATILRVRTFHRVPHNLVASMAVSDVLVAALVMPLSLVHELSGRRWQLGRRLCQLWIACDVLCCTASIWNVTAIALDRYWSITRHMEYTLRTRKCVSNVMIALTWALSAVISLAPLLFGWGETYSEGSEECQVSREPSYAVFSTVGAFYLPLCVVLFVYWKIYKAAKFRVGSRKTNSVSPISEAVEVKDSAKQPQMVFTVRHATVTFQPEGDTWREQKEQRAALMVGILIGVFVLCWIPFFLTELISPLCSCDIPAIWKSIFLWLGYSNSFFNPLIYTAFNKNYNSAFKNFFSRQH
human Adrenergic, Beta 1 Receptor (Adrb1), ADRB1 (gene 153), sequence (P08588 whole entry, looked up): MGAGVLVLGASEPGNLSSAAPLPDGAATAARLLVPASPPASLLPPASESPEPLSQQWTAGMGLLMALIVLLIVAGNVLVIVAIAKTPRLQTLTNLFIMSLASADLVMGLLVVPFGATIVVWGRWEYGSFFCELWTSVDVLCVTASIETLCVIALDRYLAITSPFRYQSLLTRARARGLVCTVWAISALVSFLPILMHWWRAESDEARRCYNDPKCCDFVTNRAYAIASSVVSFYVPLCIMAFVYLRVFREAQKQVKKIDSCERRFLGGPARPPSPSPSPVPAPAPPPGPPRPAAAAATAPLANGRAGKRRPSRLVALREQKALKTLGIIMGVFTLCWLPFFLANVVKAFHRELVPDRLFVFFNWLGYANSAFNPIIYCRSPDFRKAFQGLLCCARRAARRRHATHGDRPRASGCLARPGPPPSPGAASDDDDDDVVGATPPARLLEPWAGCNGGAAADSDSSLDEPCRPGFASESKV
human Endothelin Receptor Type B (ETB), EDNRB (gene 1910), sequence (P24530 whole entry, looked up): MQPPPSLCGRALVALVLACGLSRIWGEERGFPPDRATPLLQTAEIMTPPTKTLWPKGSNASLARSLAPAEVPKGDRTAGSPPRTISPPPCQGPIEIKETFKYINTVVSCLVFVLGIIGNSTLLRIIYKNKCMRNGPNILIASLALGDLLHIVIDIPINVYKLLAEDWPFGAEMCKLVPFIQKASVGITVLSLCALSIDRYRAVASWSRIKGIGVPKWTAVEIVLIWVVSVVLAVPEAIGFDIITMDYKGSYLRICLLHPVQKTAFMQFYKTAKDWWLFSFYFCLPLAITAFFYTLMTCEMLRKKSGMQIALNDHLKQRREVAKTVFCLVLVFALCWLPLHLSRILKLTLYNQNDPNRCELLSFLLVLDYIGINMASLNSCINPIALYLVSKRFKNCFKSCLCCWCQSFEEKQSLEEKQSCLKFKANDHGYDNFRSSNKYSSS
human Adrenergic, Beta 3 Receptor (Adrb3), ADRB3 (gene 155), sequence (P13945 whole entry, looked up): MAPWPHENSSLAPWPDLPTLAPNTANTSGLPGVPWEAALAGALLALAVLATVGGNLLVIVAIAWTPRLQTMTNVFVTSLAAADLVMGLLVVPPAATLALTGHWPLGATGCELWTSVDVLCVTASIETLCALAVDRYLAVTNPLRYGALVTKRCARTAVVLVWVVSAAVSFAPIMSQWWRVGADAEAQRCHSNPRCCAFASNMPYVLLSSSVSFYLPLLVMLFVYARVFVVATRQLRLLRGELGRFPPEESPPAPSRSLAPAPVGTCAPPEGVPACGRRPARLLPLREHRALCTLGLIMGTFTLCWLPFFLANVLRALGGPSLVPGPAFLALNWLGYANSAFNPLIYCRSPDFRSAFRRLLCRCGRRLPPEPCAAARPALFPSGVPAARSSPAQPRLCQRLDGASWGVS
human Adrenergic, Alpha 2A Receptor (Adra2A), ADRA2A (gene 150), sequence (P08913 whole entry, looked up): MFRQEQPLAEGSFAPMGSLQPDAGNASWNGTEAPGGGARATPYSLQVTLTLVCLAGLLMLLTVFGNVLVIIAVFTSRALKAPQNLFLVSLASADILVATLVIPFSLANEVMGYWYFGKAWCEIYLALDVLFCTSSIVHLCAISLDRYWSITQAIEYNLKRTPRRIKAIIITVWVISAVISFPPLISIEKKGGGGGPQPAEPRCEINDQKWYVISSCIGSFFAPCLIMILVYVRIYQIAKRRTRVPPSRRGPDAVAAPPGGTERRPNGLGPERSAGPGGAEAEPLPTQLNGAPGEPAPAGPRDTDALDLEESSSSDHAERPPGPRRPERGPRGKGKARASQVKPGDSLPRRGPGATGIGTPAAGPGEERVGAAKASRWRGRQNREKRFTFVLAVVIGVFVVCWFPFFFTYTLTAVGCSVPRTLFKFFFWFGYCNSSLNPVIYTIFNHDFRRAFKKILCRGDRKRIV
human Serotonin, 5-Hydroxytryptamine Receptor 6 (5HT6), HTR6 (gene 3362), sequence (P50406 whole entry, looked up): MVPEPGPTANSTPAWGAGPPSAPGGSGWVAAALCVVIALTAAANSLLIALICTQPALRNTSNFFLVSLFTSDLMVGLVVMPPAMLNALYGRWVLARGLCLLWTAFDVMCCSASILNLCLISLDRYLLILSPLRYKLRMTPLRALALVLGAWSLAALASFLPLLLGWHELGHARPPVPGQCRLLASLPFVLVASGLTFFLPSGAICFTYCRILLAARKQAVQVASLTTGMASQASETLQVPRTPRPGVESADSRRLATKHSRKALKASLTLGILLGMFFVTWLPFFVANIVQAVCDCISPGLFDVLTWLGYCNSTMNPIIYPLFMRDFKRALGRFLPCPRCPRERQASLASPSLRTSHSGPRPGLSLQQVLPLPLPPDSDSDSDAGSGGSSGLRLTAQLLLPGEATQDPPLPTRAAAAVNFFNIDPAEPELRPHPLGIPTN

For the compound `CC1(C)C(=O)NC(=O)N1CO`, the compound was classed as inactive in [1].
In general, AC50 refers to the concentration giving half of the maximal activity seen. Turning to `CN(C)CCCN1c2ccccc2Sc2ccc(Cl)cc21`, the AC50 in assay [2] was 1.66 µM (active); in assay [3], 1.35 µM (active); in [4], 10.1 µM (active); in assay [5] it was 1.43 µM (active); in assay [6], 25 µM (active); in [7], 17.1 µM (active). In addition, in assay [8], the AC50 is 25 µM (active).
`CCc1cc(C2=C(C(=O)O)N(c3ccccc3C(F)(F)F)S(=O)(=O)c3ccccc32)cc2c1OCO2`: the compound was called inactive in assay [4]. For the same compound, the AC50 was 16.2 µM (active) in assay [9], 0.0451 µM (active) in [10] and 0.442 µM (active) in [11].
`CCCCCCC(CCCCCCCCCCC(=O)OCC(COC(C)=O)OC(C)=O)OC(C)=O` (stereo unspecified): the call in assay [6] was inactive.
Turning to `CCCCCCCCCC[N+](C)(C)[O-]`, in [8], the call was inactive.
As to `Cc1cc(Cc2ccc(N)c(C)c2)ccc1N`, the result in assay [3] and in assay [12] was inactive.
Consider `NCCOCCOCCN`, for which, in assay [11], the result was inactive.
Consider `C=CCCCCCCCCCCCC`, for which, in assay [13], the call was inactive.
On to `CCc1nc(N)nc(N)c1-c1ccc(Cl)cc1`, for which the compound was called inactive in assay [2], in assay [3] and in assay [7]. Further, the AC50 in [14] was 4.76 µM (active); in assay [5] it was 4.81 µM (active); in assay [15], 5.9 µM (active).
`CC(=O)O`: the outcome in assay [16] was inactive.
Turning to `CCCC[C@H]1CN(CC2CCOCC2)C(=O)OC12CCN(C1(C)CCN(C(=O)c3c(C)ncnc3C)CC1)CC2`, in [2], the AC50 is 3.04 µM (active).
As for `O=C1CCCCC1`, the result in assay [4] was inactive.
For the compound `CC(C)(C)c1ccccc1`, in [14], the outcome was inactive.
In the case of `NC(=Nc1ccccc1)Nc1ccccc1`, the result in [2] was inactive. Also, the AC50 was 25 µM (active) in assay [4] and 11.8 µM (active) in assay [14].
